Source: PubChem BioAssay
This is a sample that favours compounds with a hit; in the whole collection about 1.4% have one here.
GALR2 antag – GALR2 antagonists in receptor-expressing cells, primary screen; antagonist mode; inhibition, % at 4 µM; 140,000 compounds, 0.39% hits; AID 828, 2007; in the data active = inhibition above about 27%;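 also: cells stimulated with galanin 1-16 at roughly its EC80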
Target sequence (O43603 whole entry, looked up): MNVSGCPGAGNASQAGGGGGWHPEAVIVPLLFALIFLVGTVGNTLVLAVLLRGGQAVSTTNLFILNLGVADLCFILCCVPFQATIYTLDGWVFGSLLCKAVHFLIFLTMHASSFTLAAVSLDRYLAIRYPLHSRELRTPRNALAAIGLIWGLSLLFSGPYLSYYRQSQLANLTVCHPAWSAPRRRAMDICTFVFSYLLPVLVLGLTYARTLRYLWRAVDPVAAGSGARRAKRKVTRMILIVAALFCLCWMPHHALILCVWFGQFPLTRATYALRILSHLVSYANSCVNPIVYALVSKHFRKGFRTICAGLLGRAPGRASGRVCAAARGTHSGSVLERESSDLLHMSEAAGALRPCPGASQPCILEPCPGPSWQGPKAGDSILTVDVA
PTPN22 act – LYP phosphatase activators, primary screen, biochemical, DiFMUP fluorescence, 2 µM | Tyrosine-protein phosphatase non-receptor type 22 (Homo sapiens), Q9Y2R2 | recombinant LYP; 0 = plate median, 100 = signal doubled | activation, % at 2 µM | 96,000 compounds, 0.11% hits;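 active = activation at 2 µM above a set limit, the mean plus 5 SD, cut at about 37% in these data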
LYP inh 2 – PTPN22 phosphatase inhibitors, primary screen, biochemical, DiFMUP fluorescence, 2 µM | recombinant LYP catalytic domain | inhibition, % at 2 µM | Tyrosine-protein phosphatase non-receptor type 22 (Homo sapiens), Q9Y2R2 | AID 640, 2007 | 96,000 compounds, 0.21% hits;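 active = inhibition at 2 µM at or above a set limit, the screen mean plus 3 SD, cut at about 24% in these data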
S1P2 ag – S1P2 receptor agonists, primary screen, cell-based. activation, % at 4.5 µM. S1P2-expressing cell line, agonist reporter read-out. 97,000 compounds, 0.46% hits; in the data active = activation above about 16%
Target sequence (O95136 whole entry, looked up): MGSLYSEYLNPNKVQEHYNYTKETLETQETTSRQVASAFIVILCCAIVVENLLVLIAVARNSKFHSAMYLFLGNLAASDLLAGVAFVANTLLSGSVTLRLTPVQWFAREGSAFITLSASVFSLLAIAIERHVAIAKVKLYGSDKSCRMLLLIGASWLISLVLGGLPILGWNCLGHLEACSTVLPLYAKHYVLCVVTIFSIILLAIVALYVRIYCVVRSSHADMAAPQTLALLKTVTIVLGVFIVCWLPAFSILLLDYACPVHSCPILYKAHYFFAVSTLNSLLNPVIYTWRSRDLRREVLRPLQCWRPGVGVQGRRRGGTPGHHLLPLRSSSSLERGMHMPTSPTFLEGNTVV
GALR2 ag – GALR2 receptor agonists, primary screen, cell-based; Galanin receptor type 2 (Homo sapiens), O43603; GALR2-expressing cells, agonist activation read-out; activation, % (test concentration not listed); 140,000 compounds, 0.48% hits; AID 803, 2007; in the data active = activation above about 5%, passing the limit was not always enough
S1P2 blocker – human S1P2 receptor antagonists, primary screen, cell-based | Sphingosine 1-phosphate receptor 2 (Homo sapiens), O95136 | cell-based S1P2 antagonist assay, inhibition at 5 uM | inhibition, % at 5 µM | 97,000 compounds, 0.21% hits; in the data active = inhibition above about 45%;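 also: CRE beta-lactamase reporter cells expressing human S1P2 stimulated with S1P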
Each line names hits and unclear results; the compound was inactive in the other large screens.

CNC(=S)NNC(=O)c1cccn(Cc2ccc(Cl)c(Cl)c2)c1=O	LYP inh 2 69
COc1ccc(Cl)cc1NC(=O)C(C)N(C)Cc1ccc(C(F)(F)F)cc1 (configuration not stated)	none (no result: PTPN22 act, LYP inh 2, S1P2 ag, S1P2 blocker)
COc1ccc(Cn2c(N)c(C#N)c3nc4ccccc4nc32)cc1	S1P2 ag 31
[O-][n+]1onc2c1CCc1c-2nn(-c2ccccc2Cl)[n+]1[O-]	GALR2 antag 42
COc1cccc(/C=N/NC(=O)c2nc(-c3ccccc3)cc(-c3ccccc3)n2)c1	S1P2 blocker 47
C=CCn1c(=O)c2ccc(C(=O)NCc3ccccc3)cc2n(Cc2ccc(C)cc2)c1=O	none (no result: PTPN22 act, LYP inh 2, S1P2 ag, S1P2 blocker)
O=C(/C=C/c1cccc([N+](=O)[O-])c1)N1CCN(c2ccc(F)cc2)CC1	none (no result: PTPN22 act, LYP inh 2, S1P2 ag, S1P2 blocker)
COC(=O)c1c2c(nc3ccccc13)CCC2	none
CC(C)[C@@H]1NC(=O)c2cc([N+](=O)[O-])cc(F)c2NCCC[C@@H](C(N)=O)NC(=O)[C@H](CO)NC1=O	none (no result: PTPN22 act, LYP inh 2, S1P2 ag, S1P2 blocker)
COCCCNC(=O)c1cccn2c(=O)c3cc4ccccc4cc3nc12	LYP inh 2 43
COc1cc(Cn2c(N)c(C#N)c3nc4ccccc4nc32)cc(OC)c1	GALR2 ag 13
COC(=O)c1sc(N)c(C(=O)OC)c1CSc1nc2sc3c(c2c(=O)n1C)CCC3	S1P2 ag 27
CN1CCN(Cc2nc3ccccc3c(=O)n2Cc2nc(-c3ccc4ccccc4c3)cs2)CC1	GALR2 ag 7.7 (no result: PTPN22 act, LYP inh 2, S1P2 ag, S1P2 blocker)
COc1ccc(C2C3=C(Nc4ncnn42)c2ccccc2CCC3)cc1 (configuration not stated)	none
O=C(O)CCN1C(=O)/C(=C/c2ccc(-c3nc4ccccc4s3)o2)SC1=S	LYP inh 2 24
O=c1oc2c(CN3CCOCC3)c(O)ccc2c2c1CCCC2	GALR2 ag 5.0 (no result: PTPN22 act, LYP inh 2, S1P2 ag, S1P2 blocker)
CCn1c(C)cc(/C=C2\NC(=O)N(Cc3ccc(Cl)cc3)C2=O)c1C	none
COc1ccc(C2=Nn3c(nnc3-c3ccccc3)SC2)cc1OC	S1P2 ag 27
Cc1nc2ccccc2cc1OCc1ccc(Cl)cc1	S1P2 blocker 70 (no result: PTPN22 act, LYP inh 2)
OCCN(CCO)c1ncnc2c1sc1nc(N3CCOCC3)c3c(c12)CCCC3	S1P2 ag 23
COc1cc(C2C3=C(Nc4ncnn42)c2ccccc2CC3)cc(OC)c1OC (configuration not stated)	GALR2 antag 35, GALR2 ag 5.0
Cc1nn(C(=O)CNS(=O)(=O)c2ccccc2)c(C)c1Sc1ccc(Cl)cc1	none (no result: PTPN22 act, LYP inh 2, S1P2 ag, S1P2 blocker)
Cc1cccc(-n2nc3c([n+]2[O-])CCc2nonc2-3)c1C	none (no result: PTPN22 act, LYP inh 2, S1P2 ag, S1P2 blocker)
COc1cccc(Cn2c(N)c(C#N)c3nc4ccccc4nc32)c1OC	S1P2 ag 24
N=c1c(C(=O)NCc2ccco2)cc2c(=O)n3ccccc3nc2n1CC1CCCO1 (configuration not stated)	none
CCn1c2ccccc2c2nc3cc(S(=O)(=O)N4CCOCC4)ccc3nc21	S1P2 ag 31
O=c1ccn(-c2cccc(C(F)(F)F)c2)nc1-c1ccn(-c2ccccc2)n1	S1P2 ag 25
CNC(=S)NNC(=O)c1cccn(Cc2cccc(Cl)c2)c1=O	LYP inh 2 60
O=C(Cn1cnc2c(nnn2Cc2ccc(F)cc2)c1=O)NCc1ccco1	S1P2 ag 33
Cc1nc2cc(NC(=O)N(C)c3ccc4ccccc4c3)ccc2o1	GALR2 ag 5.0
CCOC(=O)c1c(C)n(C)c2ccc(OCC(O)CN(CC)CC)cc12 (configuration not stated)	none
CCOC(=O)c1c(C)n(C)c2ccc(OCC(O)Cn3nc(C)cc3C)cc12 (configuration not stated)	S1P2 ag 58
FC(F)(F)c1ccc(Cl)c(N/N=C/c2ccc(N3CCOCC3)s2)c1	none (no result: PTPN22 act, LYP inh 2, S1P2 ag, S1P2 blocker)
O=[N+]([O-])c1ccc(O)c(/C=N/Nc2nc3ccccc3[nH]2)c1	none (no result: PTPN22 act, LYP inh 2, S1P2 ag, S1P2 blocker)
CCOC(=O)C1CN(S(=O)(=O)c2ccc(OC)cc2)c2cc(S(=O)(=O)CC)ccc2O1 (configuration not stated)	none
COc1ccc(-n2nnnc2SCC(=O)c2ccc(O)c(O)c2)cc1	LYP inh 2 35
Cc1onc(-c2c(F)cccc2Cl)c1C(=O)NC(=S)NCc1cccnc1	none (no result: PTPN22 act, LYP inh 2, S1P2 ag, S1P2 blocker)
CC(=O)Nc1cc(OC(C)=O)c2nonc2c1OC(C)=O	GALR2 antag 96, S1P2 blocker 98
COC(=O)c1ccc(CSc2nc3sc4c(c3c(=O)n2C)CCCC4)o1	none (no result: PTPN22 act, LYP inh 2, S1P2 ag, S1P2 blocker)
Cc1ccc(C(=O)NCCn2c(N)c(C#N)c3nc4ccccc4nc32)cc1	none (no result: PTPN22 act, LYP inh 2, S1P2 ag, S1P2 blocker)
C/C=C(/C)C(=O)OC1c2c(ccc3ccc(=O)oc23)OC(C)(C)C1OC(C)=O (configuration not stated)	S1P2 ag 20
COc1ccc(C(=O)NC2(C(F)(F)F)NC(=O)N(CCCc3ccccc3)C2=O)cc1OC (configuration not stated)	none (no result: PTPN22 act, LYP inh 2, S1P2 ag, S1P2 blocker)
CC(=O)Nc1nonc1NC(C)=O	none
COCCCn1c(=N)c(C(=O)NCC2CCCO2)cc2c(=O)n3cccc(C)c3nc21 (configuration not stated)	none (no result: PTPN22 act, LYP inh 2, S1P2 ag, S1P2 blocker)
Cc1cc(C)nc(SC2=CS(=O)(=O)c3ccccc32)n1	none
COc1ccc(NS(=O)(=O)c2cc(NC(=O)/C=C/c3ccccc3OC)ccc2N2CCCCC2)cc1	none (no result: PTPN22 act, LYP inh 2, S1P2 ag, S1P2 blocker)
CCc1nc(N)c(C#N)c(-c2ccc(OC)c(OC)c2)c1C	none
CNC(=S)NNC(=O)c1ccccc1Br	none (no result: PTPN22 act, LYP inh 2, S1P2 ag, S1P2 blocker)
CCOC(=O)CN(C(=O)CSc1nnc(COc2ccc(OC)cc2)n1C)c1ccccc1	S1P2 ag 96
Cn1c(-c2c(N)n(C3CCCC3)c3nc4ccccc4nc23)nc2ccccc21	S1P2 blocker 93
COc1ccc2c(=O)c3c(=O)n(Cc4ccco4)c(-c4ccco4)nc3oc2c1	none
OCCN1CCN(c2ncnc3c2sc2nc(N4CCOCC4)c4c(c23)CCC4)CC1	none (no result: PTPN22 act, LYP inh 2, S1P2 ag, S1P2 blocker)
CCc1nc(C)c(C#N)c2cc(OC)c(OC)cc12	S1P2 ag 26
COc1ccc(/C=N/NC(=O)c2nc(-c3ccccc3)cc(-c3ccccc3)n2)cc1OC	none
CCc1nc2ccccc2c(C(=O)OCC(=O)Nc2ccc(S(=O)(=O)N3CCOCC3)cc2)c1C	none (no result: PTPN22 act, LYP inh 2, S1P2 ag, S1P2 blocker)
O=C(c1ccccc1)N(Cc1ccc2c(c1)OCO2)Cc1nc2ccccc2c(=O)[nH]1	none
COc1cc(OC)c(/C=N/n2c(C)nnc2C)c(OC)c1	none (no result: PTPN22 act, LYP inh 2, S1P2 ag, S1P2 blocker)
CCCCCC(=O)Nc1ccc(N2CCN(C(=O)CCC)CC2)cc1	none
c1ccc2c(c1)OCCOCCOCCOCCOc1ccccc1OCCOCCOCCO2	none (no result: PTPN22 act, LYP inh 2, S1P2 ag, S1P2 blocker)
COc1ccc(-c2nnc3n2N=C(C)CS3)cc1OC	none
O=c1oc2c(CN3CCOCC3)c(O)ccc2c2ccccc12	none
COc1ccc(-n2c(NC(=O)c3ccc(Br)o3)c(C#N)c3nc4ccccc4nc32)cc1	GALR2 ag 5.4
O=C(Nc1ccccc1)N(Cc1ccc2c(c1)OCO2)Cc1nc2ccccc2c(=O)[nH]1	S1P2 ag 21
CC(C)(C)c1ccc(C(=O)NNC(=O)c2cccc(Br)c2)cc1	S1P2 ag 23
O=C(COc1ccccc1Cl)NCCC1=CCCCC1	none (no result: PTPN22 act, LYP inh 2, S1P2 ag, S1P2 blocker)
CC(C)NC(=O)c1cccc(Br)c1	none
c1ccc(-c2cc(-c3nnc4n3N=C(c3ccc5ccccc5c3)CS4)[nH]n2)cc1	LYP inh 2 30
